High-throughput results from PubChem.
Rpn11 inh: Rpn11 (human) deubiquitinase inhibition | O00487 | human 26S proteasome, Ub4-pepOG fluorescence polarization; 20S core pre-blocked with epoxomicin | inhibition, % at 20 µM | 0.59% of 360,000 active;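 active means inhibition at 20 µM, scaled to each plate's controls, above about 33%, limit read from the data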
Myeloid diff MLP: myeloid differentiation induction; AID 624256; calls only at 10 µM; 1% of 360,000 active; ER-HoxA9 myeloid progenitors, lysozyme-GFP differentiation, flow cytometry;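 active means normalized GFP-positive differentiation at or above the plate's own cutoff, the solvent-only control mean plus 3 SD; inconclusive means no clear call, values can overlap the other calls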;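 further: cells exposed to compound for four days before flow analysis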
TPT1 inhibitor: blocks Candida albicans tRNA 2'-phosphotransferase; inhibition, % at 5 µM; recombinant caTPT1, FP RNA substrate dephosphorylation; 0.81% of 300,000 active; AID 1962;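 active means inhibition above the mean of all tested compounds plus 3 SD, set per screening campaign, cut at about 24% in these data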;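 further: plate controls were DMSO alone for no effect and ferristatin control at 100 nM for full effect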
HNF4A DNA FP: change in binding of human HNF4 alpha to DNA; activity change, % at 10 µM; P41235; HNF4a-FITC DNA binding, fluorescence polarization, 1 h; AID 1224865; 0.3% of 360,000 active; in the data active means activity change above about 30%, passing the limit was not always enough
Target sequence (P41235 whole entry, looked up): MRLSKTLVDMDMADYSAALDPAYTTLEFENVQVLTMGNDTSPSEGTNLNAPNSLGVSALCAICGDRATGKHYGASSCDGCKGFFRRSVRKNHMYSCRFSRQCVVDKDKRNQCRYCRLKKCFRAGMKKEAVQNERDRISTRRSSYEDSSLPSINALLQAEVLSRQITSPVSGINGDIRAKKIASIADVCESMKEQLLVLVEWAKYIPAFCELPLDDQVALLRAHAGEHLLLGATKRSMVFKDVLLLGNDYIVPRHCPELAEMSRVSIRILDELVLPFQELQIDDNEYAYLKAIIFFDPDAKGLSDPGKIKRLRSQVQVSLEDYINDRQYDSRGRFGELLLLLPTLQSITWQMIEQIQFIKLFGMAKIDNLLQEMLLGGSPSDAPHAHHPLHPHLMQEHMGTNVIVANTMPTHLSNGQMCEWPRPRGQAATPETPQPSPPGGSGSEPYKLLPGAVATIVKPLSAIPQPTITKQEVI
An asterisk follows results filed as active. Hits are enriched below; roughly 2.1% of the tested compounds scored in any of these assays.

`COc1cc(C2C3CN(C)CC=C3C(C#N)=C(N)C2(C#N)C#N)ccc1OC(C)C` (configuration not stated) gave Rpn11 inh -42, Myeloid diff MLP inactive, TPT1 inhibitor 4 and HNF4A DNA FP -34.
CN(C)CCCNC(=O)/C(=C\c1ccc(-c2ccc(Br)cc2)o1)NC(=O)c1ccccc1 was read as Rpn11 inh -21, Myeloid diff MLP active, TPT1 inhibitor 16 and HNF4A DNA FP 4.
Screening CCCCCc1cc(=O)oc2c(C(CCN3CCCCC3)c3ccc4c(c3)OCO4)c(OC)cc(OC)c12 (configuration not stated) returned Rpn11 inh 0, Myeloid diff MLP active, TPT1 inhibitor -1 and HNF4A DNA FP 4.
Cc1ccn2c(C(=O)N/N=C\c3ccccc3[N+](=O)[O-])c(C)nc2c1 was read as Rpn11 inh 6, Myeloid diff MLP active, TPT1 inhibitor 0 and HNF4A DNA FP 0.
`CCOc1ccc(S(=O)(=O)n2cc(F)c(=O)[nH]c2=O)cc1` gave Rpn11 inh -1, Myeloid diff MLP active, TPT1 inhibitor 1 and HNF4A DNA FP -3.
C/C(=N\NC(=O)CCn1nnc2ccccc21)c1ccco1 was read as Rpn11 inh -5, Myeloid diff MLP inactive, TPT1 inhibitor 1 and HNF4A DNA FP 2.
Screening CC1=C(C(=O)Nc2ccccc2C(=O)NC2CCC(C)CC2)SCCO1 (configuration not stated) returned Rpn11 inh 3, Myeloid diff MLP active, TPT1 inhibitor -4 and HNF4A DNA FP 0.
For Cc1cc(C)c(S(=O)(=O)N2CCN(C(=O)c3cc(=O)[nH]c4ccccc34)CC2)c(C)c1 the results were Rpn11 inh -7, Myeloid diff MLP inactive and HNF4A DNA FP -4.
For Fc1ccc(-c2cn(-c3ccccc3)c3[n+]2CCS3)cc1 the results were Rpn11 inh 4, Myeloid diff MLP active, TPT1 inhibitor -2 and HNF4A DNA FP 0.
COC(=O)C1CCN(C(=O)COC(=O)c2cc(-c3ccccc3)nc3ccc(OC)cc23)CC1 was read as Rpn11 inh -2, Myeloid diff MLP active and HNF4A DNA FP -4.
For CCCCn1c(NC(=O)c2ccccc2Cl)c(C#N)c2nc3ccccc3nc21 the results were Rpn11 inh 23, Myeloid diff MLP active, TPT1 inhibitor 16 and HNF4A DNA FP 64*.
Screening O=C(Cc1ccccc1)NN1C(=O)/C(=C/c2ccccc2C(=O)O)SC1=S returned Rpn11 inh 5, Myeloid diff MLP inactive, TPT1 inhibitor 3 and HNF4A DNA FP 1.
Screening CN(C)c1ccc(C=C2SC(=S)N(Cc3ccco3)C2=O)cc1 returned Myeloid diff MLP active and HNF4A DNA FP 128.
Screening COc1ccc(C(=O)Nc2nnc(Cc3cccs3)s2)cc1OC returned Rpn11 inh 1, Myeloid diff MLP active, TPT1 inhibitor 3 and HNF4A DNA FP 2.
`Nc1ccc(C(=O)N2CCN(S(=O)(=O)c3ccc(Cl)s3)CC2)cc1[N+](=O)[O-]` gave Rpn11 inh 1, Myeloid diff MLP inactive, TPT1 inhibitor -2 and HNF4A DNA FP 0.
N#Cc1ccc(C(C(=O)NC2CCCCC2)n2c(=O)c(-c3cc4ccccc4[nH]3)nc3ccccc32)cc1 (configuration not stated) was read as Myeloid diff MLP active and HNF4A DNA FP 2.
For CS(=O)(=O)N1N=C(c2ccc(Br)cc2)CC1c1ccc2c(c1)OCO2 (configuration not stated) the results were Rpn11 inh 21, Myeloid diff MLP active, TPT1 inhibitor 1 and HNF4A DNA FP 17.
For CCSc1nc(COC(=O)NC)c(COC(=O)NC)n1C the results were Rpn11 inh 4, Myeloid diff MLP active and HNF4A DNA FP 2.
`CCc1c(-c2ccc(Br)cc2)ncn1Cc1cccc(-c2ccccc2)c1` gave Myeloid diff MLP inactive and HNF4A DNA FP 4.
CCC(=O)c1cn([C@@H](CCC(OC)OC)CC(=O)OC(C)(C)C)cc1CC was read as Rpn11 inh 1, Myeloid diff MLP inactive, TPT1 inhibitor -3 and HNF4A DNA FP 2.
Screening COCCn1cnnc1SCC(=O)Nc1sc2c(c1C#N)CCC2 returned Rpn11 inh 4, Myeloid diff MLP inactive and HNF4A DNA FP -2.
Screening COn1c(=O)c(-c2cccs2)[n+]([O-])c2ccccc21 returned Rpn11 inh -42, Myeloid diff MLP inactive, TPT1 inhibitor -6 and HNF4A DNA FP -17.
Screening Cc1cc(N)ccc1N1CCCC1 returned Rpn11 inh 90*, Myeloid diff MLP inactive, TPT1 inhibitor -4 and HNF4A DNA FP 12.
`Cc1ccc2nc(N3C(=O)C(O)=C(C(=O)c4ccco4)C3c3cccs3)sc2c1` (configuration not stated) gave Rpn11 inh 34, Myeloid diff MLP inactive, TPT1 inhibitor 2 and HNF4A DNA FP -1.
Screening CCN(C(=O)COC(=O)C1CCN(S(=O)(=O)c2ccc3c(c2)OCCO3)CC1)C1CCCCC1 returned Rpn11 inh 0, Myeloid diff MLP inactive, TPT1 inhibitor 3 and HNF4A DNA FP 5.
For COc1ccccc1C(=O)NNC(=O)CCCN1C(=O)/C(=C/c2cccs2)SC1=S the results were Myeloid diff MLP inactive, TPT1 inhibitor -1 and HNF4A DNA FP 40*.
`Nc1c(C(=O)C2CC2)sc2nc(-c3ccccc3)cc(C(F)(F)F)c12` gave Rpn11 inh 25, Myeloid diff MLP active, TPT1 inhibitor 7 and HNF4A DNA FP -93.
For CN(C)CCCNc1ccc(S(N)(=O)=O)cc1[N+](=O)[O-] the results were Rpn11 inh 9, Myeloid diff MLP inactive, TPT1 inhibitor -1 and HNF4A DNA FP -5.
For Cc1ccc(C)c2[nH]c(=O)c(CN(Cc3ccco3)S(=O)(=O)c3ccc4c(c3)OCCO4)cc12 the results were Rpn11 inh 6, Myeloid diff MLP active, TPT1 inhibitor 1 and HNF4A DNA FP 0.
`O=C(NCC(=O)N1CCN(c2ccccc2O)CC1)c1ccc2c(c1)OCO2` gave Rpn11 inh -3, Myeloid diff MLP inactive, TPT1 inhibitor 0 and HNF4A DNA FP -3.
COc1ccc(OCc2cccc(C(=O)NN)c2)cc1 was read as Rpn11 inh -4, Myeloid diff MLP active, TPT1 inhibitor 1 and HNF4A DNA FP -1.
`Cc1nn(CC(=O)Nc2cccc(S(N)(=O)=O)c2)c(C)c1[N+](=O)[O-]` gave Rpn11 inh 13, Myeloid diff MLP inactive, TPT1 inhibitor 4 and HNF4A DNA FP -1.
For CCOc1ccc(N=C(C)c2ccccc2O)cc1 the results were Rpn11 inh -7, Myeloid diff MLP active, TPT1 inhibitor 4 and HNF4A DNA FP 1.
Screening C=CCn1c(=NC(=O)c2ccc(S(=O)(=O)N3CCCc4ccccc43)cc2)sc2cc(S(N)(=O)=O)ccc21 returned Rpn11 inh 5, Myeloid diff MLP inactive, TPT1 inhibitor -2 and HNF4A DNA FP 0.
